Shown is part of a subset that was picked to be rich in hits.
Rango dissoc inh – inhibitors of RanGTP-induced Rango-importin beta complex dissociation; O95149+P62826; Biochemical FRET Rango-importin beta, RanGTP-induced dissociation; Potency, µM (titrated, usually from 46.1 µM), for the others: at the highest dose activity change, negative = inhibition; 0.071% of 340,000 active; further: potency means the concentration at half of the fitted maximal effect; % of control where 0% means no effect; nearly all actives have a fitted effect of over 45% in size
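Rango (0.1 uM)–importin beta (0.25 uM) complex; RanGTP-RCC1 trigger; 45 min RT; CFP/YFP FRET read.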
MBNL1 CUG block – inhibitors of human MBNL1 binding to CUG repeat RNA; AID 2675; Q9NR56; TR-FRET MBNL1-His/biotin-(CUG)12 binding, 665/545 ratio; 0.036% of 280,000 active; Potency, µM (highest dose often 57.5 µM), for the others: at the highest dose activity change, negative = inhibition, most hits filed as inhibitors; active means well fitted inhibition curve with a large enough effect in the signal ratio, with a control signal flat, not every such curve was filed as active; inconclusive means small, poorly fitted or top-dose-only effect, or effect the other way, or a change in a side signal; inactive means no such curve, though single readings can be large or run the other way; the % refers to the signal ratio; further: potency means the concentration at half of the fitted maximal effect; on the % scale 0 is the no-effect control and ±100 the full control effect
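MBNL1-His + Biotin-(CUG)12, cpd titration 92 nM–58 uM; Tb anti-His Ab 0.055 ng/ul, SA-XL665 5 nM (final); 60 min RT; ratiometric 665/545 nm, Ex 340 nm; normalized to buffer and full-complex controls.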
ClpP mod – qHTS Assay for Activators of ClpP | purified B. subtilis ClpP, FRET peptide cleavage, 20 min | Potency, µM (series often up to 57.5 µM), for inactives: at the top dose activity change, negative = active | 1.9% of 340,000 active | AID 651965, 2013 | ATP-dependent Clp protease proteolytic subunit (Bacillus subtilis (strain 168)), P80244; active means well fitted falling curve with a large enough effect; inconclusive means small, poorly fitted or top-dose-only effect; inactive means no such curve, though single readings can be large or run the other way; further: potency means the concentration at half of the fitted maximal effect; the source files actives as falling curves though it sought activators and does not explain the sign; nearly all actives have a fitted effect of over 65% in size
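ClpP 10 microg/mL final, pH 8 Tris/KCl buffer with BSA, glycerol, Tween-20; compound pinned in; FRET-FV substrate; RT 20 min; Ex320/Em430; ΔFRET vs ADEP 5.8 microM, DMSO, no enzyme.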
CBFb-RUNX1 inh – blocks binding between human CBF-beta and RUNX1; Q01196+Q13951; AlphaScreen CBFb-His/RUNX1-biotin binding, biochemical; Potency, µM (titrated, usually from 59.8 µM), without a hit: at the top dose activity, negative = inhibition, actives largely listed as inhibitors; 230,000 tested, under 10 active; active means well fitted curve in the direction sought with a large enough effect; inconclusive means small, poorly fitted or top-dose-only effect, or effect the other way, or another doubt; inactive means no such curve, though single readings can be large or run the other way; further: % of control where 0% means no effect
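Compounds were screened at multiple concentrations against a preformed CBF-beta(His)/RUNX1(biotin) complex (30 nM of each) for 15 min at room temperature, followed by 90 min with nickel and streptavidin beads and AlphaScreen reading.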
Rango-impB inh – prevents formation of the Rango-importin beta complex; Rango CFP/YFP FRET sensor + importin beta, 45 min; Potency, µM (highest dose often 92.2 µM), for inactives: top-dose inhibition of complex formation; 0.031% of 340,000 active; AID 540263;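 further: potency means the concentration at half of the fitted maximal effect; 0% = DMSO wells and 100% = buffer wells lacking importin beta; nearly all actives have a fitted effect of over 15% in size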
Target sequence (Q14974 whole entry, looked up): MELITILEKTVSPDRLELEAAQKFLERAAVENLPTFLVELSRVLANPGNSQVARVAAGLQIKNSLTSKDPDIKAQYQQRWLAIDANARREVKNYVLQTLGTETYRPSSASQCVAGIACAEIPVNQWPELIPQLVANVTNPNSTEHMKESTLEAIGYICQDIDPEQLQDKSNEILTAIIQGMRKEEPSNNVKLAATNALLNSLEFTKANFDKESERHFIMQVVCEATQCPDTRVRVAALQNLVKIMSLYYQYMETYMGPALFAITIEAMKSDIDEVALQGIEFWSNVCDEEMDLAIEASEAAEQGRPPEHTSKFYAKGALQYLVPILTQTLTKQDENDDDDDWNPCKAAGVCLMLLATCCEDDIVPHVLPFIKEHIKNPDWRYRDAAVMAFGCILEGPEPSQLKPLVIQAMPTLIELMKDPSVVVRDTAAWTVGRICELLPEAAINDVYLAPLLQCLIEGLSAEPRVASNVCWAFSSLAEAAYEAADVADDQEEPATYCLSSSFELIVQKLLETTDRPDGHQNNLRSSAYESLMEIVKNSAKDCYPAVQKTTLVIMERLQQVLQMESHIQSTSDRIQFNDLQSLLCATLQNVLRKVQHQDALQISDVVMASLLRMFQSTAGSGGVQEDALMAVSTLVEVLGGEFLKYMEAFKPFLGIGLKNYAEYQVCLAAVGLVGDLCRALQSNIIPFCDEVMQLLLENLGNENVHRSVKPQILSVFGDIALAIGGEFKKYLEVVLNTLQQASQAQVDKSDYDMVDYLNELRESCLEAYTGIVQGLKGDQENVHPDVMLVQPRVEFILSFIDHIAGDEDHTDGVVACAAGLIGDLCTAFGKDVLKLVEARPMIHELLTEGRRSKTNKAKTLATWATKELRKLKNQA
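FRET biosensor Rango (snurportin 1 IBB between N-terminal EYFP and C-terminal Cerulean), 50 nM in PBS/1 mM DTT/0.02% Tween-20/0.1% BSA, preincubated 5 min RT with compound; 0.125 microM importin beta added, 45 min RT, CFP/YFP FRET ratio read.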
Numbers without * were called inactive; [ ] = dose if it differs, or a comment. Unless noted, the call rests on the fitted dose curve.

Results for CCOC(=O)C1=C(C)NC2=C(C(=O)C(C(=O)OCC)C(c3ccco3)C2)C1c1ccccc1C (stereo unspecified) ?
ClpP mod: 2.6%

What do the screens show for `O=C1CCCC2=C1C1(CCCC1)N=C(Nc1nc3ccccc3s1)N2`?
Rango dissoc inh: -9.8%; MBNL1 CUG block: -8.5%; ClpP mod: 28.2µM*; CBFb-RUNX1 inh: -0.3%; Rango-impB inh: 0.4%

Results for O=S(=O)(Nc1cccc(-c2ccc(N3CCCCC3)nn2)c1)c1ccc(Cl)s1 ?
ClpP mod: -2.3%

Results for Cc1ccc(S(=O)(=O)N2[C@@H](Cc3ccccc3)CO[C@H]2CC(=O)c2cccc3ccccc23)cc1 ?
ClpP mod: -3.1%

How did NC(=O)C1=C(N=C2CCCCC2)CCCC1 do in these assays?
Rango dissoc inh: 0.9%; ClpP mod: 31.6µM*; Rango-impB inh: 0.6%

What do the screens show for `c1ccc2c(c1)[nH]c1c(N3CCN(C4CCCCC4)CC3)ncnc12`?
Rango dissoc inh: -14.9%; MBNL1 CUG block: inconclusive; ClpP mod: 31.6µM*; CBFb-RUNX1 inh: -3.1%; Rango-impB inh: -0.1%

Results for NCCCNC(=O)c1cc2ccccc2[nH]1 ?
Rango dissoc inh: 9.4%; MBNL1 CUG block: -5.0%; ClpP mod: 25.1µM*; CBFb-RUNX1 inh: -1.8%; Rango-impB inh: 7.9%

What do the screens show for `O=C(Nc1ncc2c(n1)-c1ccccc1CC2)c1cccc(Cl)c1`?
Rango dissoc inh: -11.5%; MBNL1 CUG block: -12.8%; ClpP mod: inconclusive; CBFb-RUNX1 inh: 1.5%; Rango-impB inh: 0.2%

How did CCCCC1CCC(CCCC(C)CCC(=O)O)CC1 (stereo unspecified) do in these assays?
ClpP mod: -1.5%

What do the screens show for `Cc1ccc2[nH]c(=O)c(CN(CCCO)Cc3nnnn3Cc3ccccc3)cc2c1`?
ClpP mod: -21.1%

How did COc1ccccc1-n1cnc2cc(NCc3ccccc3O)ccc21 do in these assays?
Rango dissoc inh: inconclusive; MBNL1 CUG block: 9.5%; ClpP mod: -13.5%; CBFb-RUNX1 inh: -19.0%; Rango-impB inh: inconclusive

How did Cc1ccc(NCC(O)Cn2cnc3c2c(=O)n(C)c(=O)n3C)cc1 (stereo unspecified) do in these assays?
Rango dissoc inh: -3.9%; MBNL1 CUG block: -10.2%; ClpP mod: 28.2µM*; CBFb-RUNX1 inh: -0.2%; Rango-impB inh: 0.6%

What do the screens show for `C=CCn1c(-c2cccs2)nc2ccccc21`?
Rango dissoc inh: -15.6%; MBNL1 CUG block: 14.2%; ClpP mod: 2.82µM*; CBFb-RUNX1 inh: 6.3%; Rango-impB inh: 2.2%

How did Cc1ccn2c(Nc3ccccc3)c(-c3c[nH]c4ccccc34)nc2c1 do in these assays?
ClpP mod: 4.1%

How did COC(=O)Cn1c(=NC(=O)c2ccc(OC)cc2)sc2cc(OC)ccc21 do in these assays?
Rango dissoc inh: -8.1%; MBNL1 CUG block: -2.9%; ClpP mod: 25.1µM*; CBFb-RUNX1 inh: 10.6%; Rango-impB inh: 2.5%

How did CCOC(=O)c1[nH]c2ccc(OC)cc2c1NC(=O)CN1CCSCC1 do in these assays?
Rango dissoc inh: 10.9%; MBNL1 CUG block: 5.0%; ClpP mod: 12.6µM*; CBFb-RUNX1 inh: 4.4%; Rango-impB inh: 3.9%

Results for CSc1ccc(OC2(C)CCN(Cc3ccc(C(C)C)cc3)C2)cc1 (stereo unspecified) ?
ClpP mod: -0.3%

Results for CCOC(=O)CCCSc1nc(-c2ccc3c(c2)OCO3)cc(C(F)(F)F)c1C#N ?
Rango dissoc inh: -12.7%; ClpP mod: 15.8µM*; CBFb-RUNX1 inh: -6.3%; Rango-impB inh: -2.9%

What do the screens show for `Cc1ccc(-c2cc(C)nc3nc(N)nn23)cc1`?
Rango dissoc inh: 0.9%; MBNL1 CUG block: -0.8%; ClpP mod: 14.1µM*; CBFb-RUNX1 inh: 6.6%; Rango-impB inh: -0.2%

Results for CCOC(=O)C1CCN(C(=O)COC(=O)c2nc3nc(C)cc(C)n3n2)CC1 ?
Rango dissoc inh: -6.0%; ClpP mod: -2.5%; Rango-impB inh: 3.8%

How did O=C(NCc1ccccc1Cl)c1ccc2c(c1)nnn2C1CCCC1 do in these assays?
ClpP mod: 0.9%

Results for CCOc1ccccc1NC(=O)CN1C(=O)C2(SCC(=O)N2c2ccc(C)cc2)c2ccccc21 (stereo unspecified) ?
ClpP mod: -0.6%

How did COC(=O)c1ccc2c(=O)n(CCCCCC(=O)O)c(=O)[nH]c2c1 do in these assays?
Rango dissoc inh: 10.2%; MBNL1 CUG block: 7.6%; ClpP mod: 28.2µM*; CBFb-RUNX1 inh: -0.5%; Rango-impB inh: 5.3%

What do the screens show for `NC(=O)C1CCN(C(=O)Cn2c(-c3cccs3)cc3ccccc32)CC1`?
ClpP mod: 31.6µM*

How did COC(=O)c1ccc(C(=O)OC)c(NC(=O)COC(=O)C2CCC(C(C)(C)C)CC2)c1 (stereo unspecified) do in these assays?
Rango dissoc inh: -19.4%; MBNL1 CUG block: 3.0%; ClpP mod: 28.2µM*; CBFb-RUNX1 inh: 3.8%; Rango-impB inh: -1.2%

How did COc1cccc(CNS(=O)(=O)c2cn(C)cn2)c1 do in these assays?
Rango dissoc inh: -2.9%; MBNL1 CUG block: -13.5%; ClpP mod: 14.1µM*; CBFb-RUNX1 inh: -1.2%; Rango-impB inh: 0.1%

Results for CC(CNC(=O)Cn1c(-c2cccs2)cc2ccccc21)c1ccccc1 (stereo unspecified) ?
ClpP mod: 15.8µM*

How did O=C(CSc1nc2ccsc2c(=O)n1-c1ccc(Br)cc1)NCc1ccc(Cl)cc1 do in these assays?
ClpP mod: -26.4%

What do the screens show for `COc1ccc2c(CN(C)c3ccccc3)cc(=O)oc2c1`?
Rango dissoc inh: -13.9%; MBNL1 CUG block: inconclusive; ClpP mod: 22.4µM*; CBFb-RUNX1 inh: 1.3%; Rango-impB inh: 3.1%

How did Cc1nc(-c2coc3cc(O)c(C)cc3c2=O)cs1 do in these assays?
Rango dissoc inh: -11.0%; MBNL1 CUG block: inconclusive; ClpP mod: -24.8%; CBFb-RUNX1 inh: 4.8%; Rango-impB inh: -0.7%

What do the screens show for `Brc1ccc2[nH]c3c(N4CCc5ccccc5C4)ncnc3c2c1`?
Rango dissoc inh: -5.0%; MBNL1 CUG block: 17.1%; ClpP mod: 31.6µM*; CBFb-RUNX1 inh: 1.6%; Rango-impB inh: -0.3%

What do the screens show for `COC(=O)CCCCC1SCC2NC(=O)NC21O` (stereo unspecified)?
Rango dissoc inh: -19.3%; MBNL1 CUG block: 0.708µM*; ClpP mod: 1.6%; Rango-impB inh: inconclusive
